# Several values for one entry are separate records, joined by “and”; a condition that tells them apart may be missing. Identical values can stand only once. Counter-ions that a name gives are not always drawn. Screen size: about 5,800 compounds; about 620 (11%) showed activity. The sample as a whole holds a higher share of actives than the screen did. Unmarked numbers belong to inactive results.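 The calls were made as follows: active = score above a cut-off or among the top three wells of a plate; in these data no inactive exceeds 0.85.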
# Tested on: primary human hepatic stellate cells (donor 1)
# Experiment: scaled lipid accumulation score (0 = DMSO-like, 1 = nortriptyline-like); higher = stronger HSC inactivation (lipid re-accumulation), active = hit call of the paper
# Details: 48 h
# Protocol: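 Primary lipid accumulation screen in primary human hepatic stellate cell myofibroblasts (donor 1, passage 8) in 384-well plates. 100 nL of library compound was pin-transferred into 30 µL medium in duplicate, and cells were treated for 48 h. The 'Scaled' score combines distance from plate baseline, toxicity and reproducibility penalties, and is normalised to nortriptyline (positive) and DMSO (negative) controls on each plate. A hit is defined as scaled >0.85 or among the top 3 wells per plate.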
# [1] = library stock concentration: 10 mM
# [2] = library stock concentration: 3.33 mM
# [3] = library stock concentration: 1 mM
# [4] = library stock concentration: 80 uM
# [5] = library stock concentration: 400 uM
# [6] = library stock concentration: 2 mM
compound,measurement,setting,value
COc1ccc(-c2oc3c(CC=C(C)C)c(O[C@@H]4O[C@H](CO)[C@@H](O)[C@H](O)[C@H]4O)cc(O)c3c(=O)c2O[C@@H]2O[C@@H](C)[C@H](O)[C@@H](O)[C@H]2O)cc1,scaled lipid accumulation score,[1],≤ 0
COc1ccc(-c2oc3c(CC=C(C)C)c(O[C@@H]4O[C@H](CO)[C@@H](O)[C@H](O)[C@H]4O)cc(O)c3c(=O)c2O[C@@H]2O[C@@H](C)[C@H](O)[C@@H](O)[C@H]2O)cc1 [Icariin],scaled lipid accumulation score,[2],0.048
same,scaled lipid accumulation score,[1],≤ 0
CCCCC[C@H](O)/C=C/[C@H]1[C@H](O)CC(=O)[C@@H]1C/C=C\CCCC(=O)OCC(O)CO (some centres not stated) [Prostaglandin E2-1-glyceryl ester],scaled lipid accumulation score,[3],≤ 0
CCCCC[C@H](O)/C=C/[C@@H]1[C@@H](C/C=C\CCCC(=O)NCC)[C@@H](O)C[C@H]1O [Prostaglandin F2.alpha. ethyl amide],scaled lipid accumulation score,[3],≤ 0
CCCCCCCCCCCCCCOc1ccc(C(=O)O)o1,scaled lipid accumulation score,[3],0.036
COc1ccc(-c2cnc3c(-c4ccsc4)cnn3c2)cc1 [VEGF Receptor 2 Kinase Inhibitor IV],scaled lipid accumulation score,[2],≤ 0
Cc1ccc(S(=O)(=O)C=CC#N)cc1,scaled lipid accumulation score,[2],0.718
same,scaled lipid accumulation score,[1],0.445
"CC(C)(C)c1ccc(S(=O)(=O)Nc2ccc(-n3ccnc3)cc2)cc1 [Stem-Cell Factor/c-Kit Inhibitor, ISCK03]",scaled lipid accumulation score,[2],≤ 0
CC(C)(C)c1ccc(S(=O)(=O)/C=C/C#N)cc1 [listing 1 of 2 here],scaled lipid accumulation score,[1],1.12 (active)
Cc1ccc(S(=O)(=O)/C=C/C#N)cc1 [listing 1 of 2 here],scaled lipid accumulation score,[1],0.931 (active)
CC(C)(C)c1ccc(S(=O)(=O)/C=C/C#N)cc1 [listing 2 of 2 here],scaled lipid accumulation score,[1],0.172
Cc1ccc(S(=O)(=O)/C=C/C#N)cc1 [listing 2 of 2 here],scaled lipid accumulation score,[4],≤ -0.001
same,scaled lipid accumulation score,[5],≤ -0.001
same,scaled lipid accumulation score,[6],0.813
same,scaled lipid accumulation score,[2],0.807
same,scaled lipid accumulation score,[1],0.729 and 0.437
same,scaled lipid accumulation score,library stock concentration: 24.1 mM,0.648
Cc1cc2c(C(=O)NCC(C)c3ccccc3)c(O)c(O)cc2c(O)c1-c1c(C)cc2c(C(=O)NCC(C)c3ccccc3)c(O)c(O)cc2c1O (configuration not stated) [Sabutoclax],scaled lipid accumulation score,[2],0.768
same,scaled lipid accumulation score,[1],0.582
COc1cc(CCc2cc(NC(=O)c3ccc(N4CC(C)NC(C)C4)cc3)n[nH]2)cc(OC)c1 (configuration not stated),scaled lipid accumulation score,[4],≤ -0.016
same,scaled lipid accumulation score,[5],≤ -0.016
same,scaled lipid accumulation score,[6],0.369
same,scaled lipid accumulation score,[2],0.476
same,scaled lipid accumulation score,[1],0.5
CC(Cc1ccccc1)Nc1ncnc2c1ncn2C1OC(CO)C(O)C1O (stereo not drawn) [R(-)-N6-(2-Phenylisopropyl)adenosine],scaled lipid accumulation score,[1],≤ -0.055
N#Cc1c(O)c2c(-c3ccc(-c4ccccc4O)cc3)csc2[nH]c1=O,scaled lipid accumulation score,[2],0.004
same,scaled lipid accumulation score,[1],≤ 0 and 0.001
CC1(C)S[C@@H]2[C@H](NC(=O)COc3ccccc3)C(=O)N2[C@H]1C(=O)O [Penicillin v potassium],scaled lipid accumulation score,library stock concentration: 5.1 mM,0.003
same,scaled lipid accumulation score,[1],≤ 0
CC1(C)S[C@@H]2[C@H](NC(=O)COc3ccccc3)C(=O)N2[C@H]1C(=O)O [Penicillin V],scaled lipid accumulation score,[1],≤ 0
Cc1ccc(Sc2cncc3sc(C(N)=O)cc23)cc1,scaled lipid accumulation score,[2],0.183
same,scaled lipid accumulation score,[1],0.478 and 0.373
CCOC(=O)CCC(=O)O[C@H]1[C@H](O[C@@H]2[C@@H](C)[C@H](O[C@H]3C[C@@](C)(OC)[C@@H](O)[C@H](C)O3)[C@@H](C)C(=O)O[C@H](CC)[C@@](C)(O)[C@H](O)[C@@H](C)C(=O)[C@H](C)C[C@@]2(C)O)O[C@H](C)C[C@@H]1N(C)C [Eryped],scaled lipid accumulation score,[1],≤ 0
CCOC(=O)CCC(=O)O[C@H]1[C@H](O[C@@H]2[C@@H](C)[C@H](O[C@H]3C[C@@](C)(OC)[C@@H](O)[C@H](C)O3)[C@@H](C)C(=O)O[C@H](CC)[C@@](C)(O)[C@H](O)[C@@H](C)C(=O)[C@H](C)C[C@@]2(C)O)O[C@H](C)C[C@@H]1N(C)C [Erythromycin ethylsuccinate],scaled lipid accumulation score,library stock concentration: 2.3 mM,≤ -0.001
same,scaled lipid accumulation score,[1],≤ 0
Nc1c2c(nc3ccccc13)CCCC2O (configuration not stated) [Hydroxytacrine maleate],scaled lipid accumulation score,library stock concentration: 9.3 mM,≤ -0.006
same,scaled lipid accumulation score,[1],0.056
"Nc1c2c(nc3ccccc13)CCCC2 [9-Amino-1,2,3,4-tetrahydroacridine hydrochloride]",scaled lipid accumulation score,[1],0.401
Nc1c2c(nc3ccccc13)CCCC2 [Tacrine (hydrochloride)],scaled lipid accumulation score,[3],0.026
Nc1c2c(nc3ccccc13)CCCC2 [Tacrine hydrochloride],scaled lipid accumulation score,[1],0.064
Cl.Cl.c1ccc2c(NCCCCCCCNc3c4c(nc5ccccc35)CCCC4)c3c(nc2c1)CCCC3 [bis(7)-Tacrine],scaled lipid accumulation score,[3],1.11 (active)
Nc1c2c(nc3ccccc13)CCCC2,scaled lipid accumulation score,library stock concentration: 9.7 mM,0.039
"CCCCCC(=O)CC[C@H]1C=CC(=O)[C@@H]1C/C=C\CCCC(=O)O [13,14-dihydro-15-keto Prostaglandin A2]",scaled lipid accumulation score,[3],≤ 0
CCCCC[C@H](O)/C=C/[C@H]1C2CC(CO2)[C@@H]1C/C=C/CCCC(=O)O (some centres not stated),scaled lipid accumulation score,[3],≤ 0
CCCCC[C@](C)(O)/C=C/[C@@H]1[C@@H](C/C=C\CCCC(=O)O)[C@@H](O)C[C@H]1O [15(S)-15-methyl Prostaglandin F2.alpha.],scaled lipid accumulation score,[3],≤ 0
"CCCCC/C=C\C/C=C\CC1OC1C/C=C\CCCC(=O)O (configuration not stated) [8,9-Epoxyeicosatrienoic acid]",scaled lipid accumulation score,library stock concentration: 100 uM,≤ -0.021
CNC(=O)c1cc(Oc2ccc(NC(=O)Nc3ccc(Cl)c(C(F)(F)F)c3)c(F)c2)ccn1 [Regorafenib (BAY 73-4506)],scaled lipid accumulation score,[2],≤ 0
same,scaled lipid accumulation score,[1],≤ 0
CNC(=O)c1cc(Oc2ccc(NC(=O)Nc3ccc(Cl)c(C(F)(F)F)c3)cc2)ccn1 [Sorafenib],scaled lipid accumulation score,[2],≤ 0
same,scaled lipid accumulation score,[1],≤ 0
"CNC(=O)c1cc(Oc2ccc(NC(=O)Nc3ccc(Cl)c(C(F)(F)F)c3)cc2)ccn1 [Sorafenib (Nexavar, BAY43-9006) (10 mM)]",scaled lipid accumulation score,[1],1.21 (active)
"CNC(=O)c1cc(Oc2ccc(NC(=O)Nc3ccc(Cl)c(C(F)(F)F)c3)cc2)ccn1 [Sorafenib  (Nexavar, BAY43-9006) (0.4 mM)]",scaled lipid accumulation score,[5],0.021
CNC(=O)c1cc(Oc2ccc(NC(=O)Nc3ccc(Cl)c(C(F)(F)F)c3)c(F)c2)ccn1 [Regorafenib],scaled lipid accumulation score,[4],≤ -0.016
same,scaled lipid accumulation score,[5],0.033
same,scaled lipid accumulation score,[6],≤ -0.016
same,scaled lipid accumulation score,[1],≤ -0.016
"CNC(=O)c1cc(Oc2ccc(NC(=O)Nc3ccc(Cl)c(C(F)(F)F)c3)cc2)ccn1 [Sorafenib  (Nexavar, BAY43-9006) (2 mM)]",scaled lipid accumulation score,[6],0.299
CNC(=O)c1cc(Oc2ccc(NC(=O)Nc3ccc(Cl)c(C(F)(F)F)c3)cc2)ccn1 [Sorafenib Tosylate],scaled lipid accumulation score,[2],0.005
same,scaled lipid accumulation score,[1],≤ 0
CNC(=O)c1cc(Oc2ccc(NC(=O)Nc3ccc(Cl)c(C(F)(F)F)c3)cc2)ccn1,scaled lipid accumulation score,[4],0.04
same,scaled lipid accumulation score,[5],0.075
same,scaled lipid accumulation score,[6],≤ 0
same,scaled lipid accumulation score,[1],0.672
CC1(C(=O)O)NCCc2cc(O)c(O)cc21 (configuration not stated) [Salsolinol-1-carboxylic acid],scaled lipid accumulation score,[1],0.05
NC/C=C/C(=O)O [(E)-4-amino-2-butenoic acid],scaled lipid accumulation score,[1],≤ 0
CCn1cc(-c2ccnc3[nH]c(-c4cccc(CN(C)C)c4)cc23)c(-c2ccc(NC(=O)N(C)C)cc2)n1 [listing 1 of 2 here],scaled lipid accumulation score,[1],0.863 (active)
CCn1cc(-c2ccnc3[nH]c(-c4cccc(CN(C)C)c4)cc23)c(-c2ccc(NC(=O)N(C)C)cc2)n1 [listing 2 of 2 here],scaled lipid accumulation score,[4],≤ 0
same,scaled lipid accumulation score,[5],≤ 0
same,scaled lipid accumulation score,[6],0.222
CN(C)C(=O)Nc1cccc(-c2ccc(N(C)C)cc2)c1 [Atglistatin],scaled lipid accumulation score,[2],0.012
same,scaled lipid accumulation score,[1],0.076
NCCNCCNCCN [Trientine hydrochloride],scaled lipid accumulation score,library stock concentration: 9.1 mM,≤ 0
CC(=O)Oc1ccc2c(c1)CC[C@@H]1[C@@H]2CC[C@]2(C)[C@@H](OC(C)=O)CC[C@@H]12 [Estradiol diacetate],scaled lipid accumulation score,[1],≤ 0
N#C[C@@H]1C[C@@H]2C[C@@H]2N1C(=O)[C@@H](N)C12CC3CC(CC(O)(C3)C1)C2 [Saxagliptin],scaled lipid accumulation score,[2],≤ 0
same,scaled lipid accumulation score,[1],≤ 0
N#C[C@@H]1C[C@@H]2C[C@@H]2N1C(=O)[C@@H](N)C12CC3CC(CC(O)(C3)C1)C2,scaled lipid accumulation score,[1],≤ 0
O=C(O)CCC/C=C\C[C@H]1C(=O)C[C@@H](O)[C@@H]1/C=C/[C@@H](O)Cc1ccccc1 [16-phenyl tetranor Prostaglandin E2],scaled lipid accumulation score,[3],≤ 0
CCCCn1c(=O)c2[nH]c(C34CC5CC(CC3C5)C4)nc2n(CCCO)c1=O,scaled lipid accumulation score,[1],≤ -0.001
CN1CCN2c3ccccc3Cc3ccccc3C2C1 (configuration not stated) [Mianserin HCl],scaled lipid accumulation score,[2],0.172
same,scaled lipid accumulation score,[1],0.188
CN1CCN2c3ccccc3Cc3ccccc3C2C1 (configuration not stated) [Mianserin hcl],scaled lipid accumulation score,library stock concentration: 7.6 mM,0.348
CN1CCN2c3ncccc3Cc3ccccc3C2C1 (configuration not stated),scaled lipid accumulation score,[1],0.409
CN1CCN2c3ncccc3Cc3ccccc3C2C1 (configuration not stated) [Mirtazepine],scaled lipid accumulation score,[1],0.053
CN1CCN2c3ccccc3Cc3ccccc3C2C1 (configuration not stated) [Mianserin hydrochloride],scaled lipid accumulation score,library stock concentration: 6.6 mM,0.236
same,scaled lipid accumulation score,[1],0.398
CN1CCN2c3ccccc3Cc3ccccc3C2C1.Cl (configuration not stated) [Mianserin hydrochloride],scaled lipid accumulation score,[1],0.869 (active)
CN1CCN2c3ncccc3Cc3ccccc3C2C1 (configuration not stated) [mirtazapine],scaled lipid accumulation score,[1],0.317
CN1CCN2c3ncccc3Cc3ccccc3C2C1 (configuration not stated) [Mirtazapine],scaled lipid accumulation score,[2],≤ 0
same,scaled lipid accumulation score,[1],0.104
CN1CCN2c3ccccc3Cc3ccccc3C2C1 (configuration not stated) [Mianserine hydrochloride],scaled lipid accumulation score,,0.681

# Source: the supplement of paper PMC9135407
